This is part of a sample that, as a whole, favours compounds with a hit. Of some 79,000 tested, about 15% had one in any assay. A number with no mark means an inactive call. Active and inactive are the calls of the source. No stated cut-off is given here; in the data, active means growth inhibition above about 70%; inactive means the rest.
Assays:
[1] = NCI Yeast Anticancer Drug Screen. Data for the rad50 strain (AID 155);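 further: 0% = growth of vehicle-only cultures of the same strain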; settings: S. cerevisiae rad50 strain growth inhibition, active compounds read high
How it was run: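 Genetically altered yeast (DNA repair pathway); compound treatment; growth inhibition vs vehicle ctrl.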

[2] = NCI Yeast Anticancer Drug Screen. Data for the mec2-1 strain (AID 157); settings: S. cerevisiae mec2-1 strain, active compounds read high
How it was run: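 Vehicle-treated cultures served as reference for growth inhibition of compound-exposed mec2-1 yeast.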

[3] = NCI Yeast Anticancer Drug Screen. Data for the sgs1 mgt1 strain (AID 161);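 further: 0% = growth of cultures given vehicle only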; settings: S. cerevisiae sgs1 mgt1 strain, active compounds read high
How it was run: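 Test agents were incubated with a DNA-repair-mutant yeast strain. Growth was then read and compared against vehicle-treated controls.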

[4] = NCI Yeast Anticancer Drug Screen. Data for the cln2 rad14 strain (AID 165);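 further: 0% = growth equal to vehicle treated cultures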; settings: S. cerevisiae cln2 rad14 strain, active compounds read high
How it was run: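 Each compound was tested on cln2 rad14 yeast. Inhibition of growth was calculated against vehicle-exposed controls.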

[5] = NCI Yeast Anticancer Drug Screen. Data for the bub3 strain (AID 167); settings: S. cerevisiae bub3 mutant strain, active compounds read high
How it was run: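 Yeast carrying a defined mutation is treated with each compound, and growth is compared with that of vehicle-exposed cells to give inhibition.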

[6] = NCI Yeast Anticancer Drug Screen. Data for the mlh1 rad18 strain (AID 175); settings: S. cerevisiae mlh1 rad18 strain growth inhibition, active compounds read high
How it was run: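 Vehicle-treated cultures served as the reference for growth inhibition in a yeast strain carrying DNA damage repair alterations exposed to each compound.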

[7] = at 5.0 µM (retest, dose inferred, filed as 0.5)
[8] = at 50.0 µM (retest, dose inferred, filed as 5.0)

| Compound | growth inhibition [1, 7] | growth inhibition [1, 8] | growth inhibition ([1]; at 50.0 µM) | growth inhibition [2, 7] | growth inhibition [2, 8] | growth inhibition ([2]; at 50.0 µM) | growth inhibition [3, 7] | growth inhibition [3, 8] | growth inhibition ([3]; at 50.0 µM) | growth inhibition [4, 7] | growth inhibition [4, 8] | growth inhibition ([4]; at 50.0 µM) | growth inhibition [5, 7] | growth inhibition [5, 8] | growth inhibition ([5]; at 50.0 µM) | growth inhibition [6, 7] | growth inhibition [6, 8] | growth inhibition ([6]; at 50.0 µM) |
| --- | --- | --- | --- | --- | --- | --- | --- | --- | --- | --- | --- | --- | --- | --- | --- | --- | --- | --- |
| CCOC(=O)/C(=C/c1ccccc1Br)P(=O)(OCC)OCC | 7% | 39% | 71.2% (active) | -6% | 60% | 35.8% | -12% | 38% | 41.9% | 18% | 53% | 33.5% | -2% | 85% (active) | 61.3% | -18% | 74% (active) | 30% |
| O=[N+]([O-])/C=C/c1cc2ccccc2[nH]1 | 6% | 99% (active) | 99.5% (active) | -6% | 100% (active) | 99.5% (active) | 9% | 99% (active) | 99.4% (active) | 11% | 99% (active) | 96.5% (active) | -8% | 100% (active) | 99.5% (active) | 16% | 99% (active) | 99.2% (active) |
| C[N+](C)(C)CC(=O)N/N=C(\C(=O)NC1=C(Cl)C(=O)c2ccccc2C1=O)C(C#N)c1nc(-c2ccc([N+](=O)[O-])cc2)cs1 (stereo not given) | 27% | 98% (active) | 76% (active) | 6% | 97% (active) | 56.6% | 11% | 97% (active) | 60.3% | 13% | 91% (active) | 50.6% | -23% | 97% (active) | 75.2% (active) | 13% | 97% (active) | 78.7% (active) |
| CCC1CCC2=C(C1)C(=O)c1ccccc1C2=O (stereo not given) | 6% | 91% (active) | 3.4% | 7% | 92% (active) | 49.5% | 11% | 96% (active) | 45% | 11% | 71% (active) | 49.3% | 9% | 94% (active) | 95.9% (active) | 6% | 97% (active) | 51.5% |
| CC(C)(C)c1ccc(C(C)(C)C)cc1 | 1% | 3% | -10.7% | -5% | -4% | 6.55% | 1% | -9% | -20.4% | 4% | -7% | 50.8% | 5% | 13% | 3% | -2% | 1% | 1.55% |
| C(=C\[P+](c1ccccc1)(c1ccccc1)c1ccccc1)/c1ccccc1 | 86% (active) | 99% (active) | 98.8% (active) | 94% (active) | 99% (active) | 99.7% (active) | 80% (active) | 99% (active) | 99.2% (active) | 76% (active) | 98% (active) | 98.1% (active) | 85% (active) | 98% (active) | 98.8% (active) | 91% (active) | 98% (active) | 99.1% (active) |
| c1ccc(C(CNCCN2CCCCCC2)C2CCCCC2)cc1 (stereo not given) | 21% | 12% | 82.5% (active) | 13% | 22% | 44.6% | 26% | -9% | 89.8% (active) | 10% | 16% | 74.7% (active) | 22% | 20% | 66.5% | 18% | 23% | 87.2% (active) |
| CCCCCCCCCCCCCCN1CCSCC1 | 6% | 18% | 98.5% (active) | 3% | 14% | 96% (active) | 4% | 1% | 99% (active) | 5% | 14% | 98.6% (active) | 9% | 21% | 99% (active) | 5% | 12% | 98.8% (active) |
| CC1(C)CCC(C)(C)c2cc(C(=O)Nc3ccc(C(=O)O)cc3)ccc21 | 21% | 99% (active) | -12.2% | 22% | 96% (active) | -18.1% | 20% | 99% (active) | 0.8% | 36% | 97% (active) | -8.75% | 13% | 98% (active) | 4% | 34% | 97% (active) | 5.75% |
| [O-]/[N+](O)=C\c1ccccn1 | -2% | -13% | 5.75% | 2% | -8% | 6.55% | -5% | -9% | -0.75% | -2% | -10% | -57.6% | 1% | 0% | -8.4% | 0% | -10% | 37.1% |
| O=C1C(Cl)=C(Cl)C(=O)C2=C1CC(Cl)C(Cl)C2 (stereo not given) | 87% (active) | 98% (active) | 99.3% (active) | 90% (active) | 99% (active) | 99.3% (active) | 91% (active) | 97% (active) | 99.5% (active) | 37% | 99% (active) | 99% (active) | 96% (active) | 98% (active) | 99.3% (active) | 95% (active) | 99% (active) | 99.2% (active) |
| COC1=C2C[C@@H](C)C[C@@H](OC)[C@@H](O)[C@H](C)/C=C(\C)[C@@H](OC(N)=O)[C@H](OC)/C=C\C=C(/C)C(=O)NC(=CC1=O)C2=O | 61% | 88% (active) | 85.8% (active) | 81% (active) | 91% (active) | 89.7% (active) | 86% (active) | 92% (active) | 91.5% (active) | 56% | 85% (active) | 84.8% (active) | 84% (active) | 88% (active) | 89.7% (active) | 69% | 85% (active) | 90% (active) |
| Cc1cc(=Nc2ccc3c(c2)c(N)cc(C)[n+]3C)nc(N)n1C | 84% (active) | 88% (active) | 97.1% (active) | 78% (active) | 95% (active) | 92.5% (active) | 78% (active) | 61% | 95.2% (active) | 83% (active) | 85% (active) | 91.9% (active) | 75% (active) | 87% (active) | 89.1% (active) | 83% (active) | 90% (active) | 97.5% (active) |
| Cc1c(-c2ccccc2)ccnc1/C=N/NC(=S)NCCc1ccccc1 | 49% | 77% (active) | 76.3% (active) | 52% | 85% (active) | 76.3% (active) | 52% | 83% (active) | 75.5% (active) | 42% | 80% (active) | 70% | 55% | 84% (active) | 77.7% (active) | 49% | 80% (active) | 74% (active) |
| CCN(CC)Cc1ccc(Nc2cc(C)nc(/N=C(\N)Nc3ccc(Cl)c(Cl)c3)n2)cc1 | 66% | 97% (active) | 97.3% (active) | 55% | 98% (active) | 95.3% (active) | 59% | 98% (active) | 98.1% (active) | 11% | 97% (active) | 82.5% (active) | 7% | 98% (active) | 94.2% (active) | 55% | 98% (active) | 97.3% (active) |
| COC(=O)CCCCCOS(=O)(=O)c1ccc(C)cc1 | 1% | -5% | 26.9% | -3% | -5% | 16.2% | -4% | -3% | 21.9% | -3% | -14% | 84.2% (active) | -1% | -5% | 1.05% | -5% | -8% | 0.7% |
| Oc1ccc2oc3ccccc3c2c1 | 9% | 94% (active) | 94.5% (active) | 0% | 87% (active) | 76% (active) | 0% | 82% (active) | 84.3% (active) | -3% | 46% | 75.5% (active) | 0% | 92% (active) | 88.4% (active) | 3% | 94% (active) | 94.5% (active) |
| O=C1CC2Sc3ccccc3N=C2N1c1ccc(Cl)cc1Cl (stereo not given) | 36% | 96% (active) | 88.2% (active) | 33% | 100% (active) | 93.2% (active) | 42% | 100% (active) | 88.8% (active) | 34% | 73% (active) | 65.2% | 39% | 99% (active) | 92% (active) | 47% | 98% (active) | 89.6% (active) |
| CCCCCCCCCCCCNc1ccccn1 | -3% | 98% (active) | 18.4% | 25% | 99% (active) | 21.2% | 42% | 99% (active) | 69.8% | 6% | 99% (active) | 56% | 29% | 99% (active) | 48% | 37% | 99% (active) | 80.8% (active) |
| Cc1cc(C(O)(c2cc(C)c(O)c(C(=O)O)c2)c2cc(C)c(O)c(C(=O)O)c2)cc(C(=O)O)c1O | 2% | -5% | 12.4% | 2% | -11% | -18% | 0% | 1% | 5.35% | 6% | -5% | 21.9% | -43% | -3% | -11.7% | 2% | -9% | 10.3% |
